9 compounds from PubChem BioAssay (NCATS) can be followed below.

The structures appear in SMILES notation. Inconclusive results are not listed. A number with no mark means an inactive call. This is one part of the list. Activity calls are given as the source filed them. Calls come from the whole dose curve; as a rule, active = well fitted curve in the direction sought with a large enough effect; inconclusive = small, poorly fitted or top-dose-only effect, or another doubt; inactive = no such curve, though single readings can be large; an effect the other way counts as inactive or inconclusive.

The target in assay [1] is Rap guanine nucleotide exchange factor 3 (Homo sapiens) (UniProt O95398). The assay is described as follows: Confirmatory qHTS for antagonist of cAMP-regulated guanine nucleotide exchange factor 3 (EPAC1) (AID 1645880).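 For activity, negative = inhibition: plate controls were DMSO only for no effect and full effect of the ATA control for full effect.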 Note: nearly all actives have a fitted effect of over 55% in size. Note: potency is the fitted concentration of half-maximal effect. The note with it: EPAC1 Rap1B-BODIPY-GDP exchange, fluorescence; activity, negative = inhibition: at 115 µM (top of the series). Summed up: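 Nucleotide exchange uses 100 nM EPAC1, 250 nM RAP1B-BODIPY-GDP and 50 uM GDP, with compounds in a concentration-titration series. After 5 min at room temperature, fluorescence (480 nm ex/540 nm em) is read every 5 min for 30 min. Data are normalized to control ATA and DMSO.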
Rap guanine nucleotide exchange factor 3 (Homo sapiens), sequence (O95398 whole entry, looked up): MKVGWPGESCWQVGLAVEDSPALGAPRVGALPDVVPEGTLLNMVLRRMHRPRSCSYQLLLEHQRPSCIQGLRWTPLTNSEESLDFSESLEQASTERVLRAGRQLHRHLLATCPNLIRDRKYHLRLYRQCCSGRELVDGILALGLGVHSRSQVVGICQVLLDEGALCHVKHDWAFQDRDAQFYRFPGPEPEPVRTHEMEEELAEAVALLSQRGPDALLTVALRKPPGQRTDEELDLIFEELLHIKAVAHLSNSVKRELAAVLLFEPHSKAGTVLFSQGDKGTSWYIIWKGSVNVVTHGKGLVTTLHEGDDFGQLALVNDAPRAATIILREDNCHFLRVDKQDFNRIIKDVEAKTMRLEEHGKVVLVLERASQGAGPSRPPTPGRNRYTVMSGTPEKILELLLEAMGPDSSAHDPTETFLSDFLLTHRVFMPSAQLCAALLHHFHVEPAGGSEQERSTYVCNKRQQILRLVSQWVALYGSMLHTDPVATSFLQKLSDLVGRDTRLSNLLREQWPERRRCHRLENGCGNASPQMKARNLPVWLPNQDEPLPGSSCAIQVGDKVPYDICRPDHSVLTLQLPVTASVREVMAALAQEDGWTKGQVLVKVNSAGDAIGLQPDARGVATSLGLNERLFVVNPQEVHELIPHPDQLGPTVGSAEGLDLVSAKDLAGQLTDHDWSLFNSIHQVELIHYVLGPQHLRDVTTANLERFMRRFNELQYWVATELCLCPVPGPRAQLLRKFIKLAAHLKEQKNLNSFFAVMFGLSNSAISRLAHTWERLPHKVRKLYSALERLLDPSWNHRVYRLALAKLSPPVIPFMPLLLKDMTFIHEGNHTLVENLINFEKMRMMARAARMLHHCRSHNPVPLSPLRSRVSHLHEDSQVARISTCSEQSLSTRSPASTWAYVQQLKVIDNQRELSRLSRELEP
(In general: qHTS replaces the single test concentration by a dilution series.)

The target is the same in assay [2]. The assay is described as follows: Confirmatory qHTS for agonist of cAMP-regulated guanine nucleotide exchange factor 3 (EPAC1) (AID 1645881).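 Note: EPAC1 catalysed release of BODIPY-GDP from Rap1B seen as fluorescence loss; 100% = effect of cAMP agonist control; nearly all actives have a fitted effect of over 75% in size.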
In assay [3] the target is Rap guanine nucleotide exchange factor 4 (Homo sapiens) (UniProt Q8WZA2). The assay is described as follows: Confirmatory qHTS for agonist of cAMP-regulated guanine nucleotide exchange factor 4 (EPAC2) (AID 1645884).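 Note: nucleotide exchange releases bodipy-GDP from Rap1 and this lowers its fluorescence; % is set by controls: 0 for no effect and ±100 for the full control effect; nearly all actives have a fitted effect of over 65% in size.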
Rap guanine nucleotide exchange factor 4 (Homo sapiens), sequence (Q8WZA2 whole entry, looked up): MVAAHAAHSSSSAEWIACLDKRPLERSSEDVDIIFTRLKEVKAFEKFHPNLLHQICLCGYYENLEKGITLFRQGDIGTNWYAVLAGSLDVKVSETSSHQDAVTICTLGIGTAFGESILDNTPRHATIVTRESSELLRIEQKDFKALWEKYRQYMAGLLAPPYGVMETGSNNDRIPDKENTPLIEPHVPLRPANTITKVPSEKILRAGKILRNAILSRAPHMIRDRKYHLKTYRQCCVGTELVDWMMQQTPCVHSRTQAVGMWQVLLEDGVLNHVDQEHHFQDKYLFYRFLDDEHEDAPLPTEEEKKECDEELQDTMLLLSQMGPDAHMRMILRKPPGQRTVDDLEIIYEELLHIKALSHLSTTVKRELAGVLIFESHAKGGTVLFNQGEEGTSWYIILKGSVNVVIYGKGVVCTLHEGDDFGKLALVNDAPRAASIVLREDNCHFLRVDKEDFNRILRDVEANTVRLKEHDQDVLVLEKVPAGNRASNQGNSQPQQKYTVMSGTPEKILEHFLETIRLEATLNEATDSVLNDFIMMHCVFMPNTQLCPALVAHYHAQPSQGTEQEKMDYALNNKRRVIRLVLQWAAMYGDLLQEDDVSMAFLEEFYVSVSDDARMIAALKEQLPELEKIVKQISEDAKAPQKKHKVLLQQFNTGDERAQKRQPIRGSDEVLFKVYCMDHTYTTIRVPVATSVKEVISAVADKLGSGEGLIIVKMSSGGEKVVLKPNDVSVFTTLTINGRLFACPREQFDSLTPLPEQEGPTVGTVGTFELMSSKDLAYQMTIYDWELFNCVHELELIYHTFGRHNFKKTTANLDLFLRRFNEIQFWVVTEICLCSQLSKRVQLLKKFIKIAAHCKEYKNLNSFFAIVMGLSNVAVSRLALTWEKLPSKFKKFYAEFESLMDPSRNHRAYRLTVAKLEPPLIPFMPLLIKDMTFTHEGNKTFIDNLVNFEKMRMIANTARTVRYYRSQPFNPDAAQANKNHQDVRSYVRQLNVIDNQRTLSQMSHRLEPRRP
For assay [4] the target is unchanged. The assay is described as follows: Confirmatory qHTS for antagonist of cAMP-regulated guanine nucleotide exchange factor 4 (EPAC2) (AID 1645885). For activity change, negative = inhibition: % is set by controls: 0 for no effect and ±100 for the full control effect. Note: nearly all actives have a fitted effect of over 25% in size.
Assay [5] concerns the target Rap guanine nucleotide exchange factor 3 (Homo sapiens) (UniProt O95398). Description: Counterscreen qHTS for antagonist of cAMP-regulated guanine nucleotide exchange factor 3 (EPAC1) (AID 1645888).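 Note: fluorescence loss as bound BODIPY-GDP is released from Rap1B; % of control where 0% means no effect.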 A digest of the protocol: (§1)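 Rap1B–BODIPY-GDP (250 nM) with 50 uM GDP; compounds pin-transferred to 9.74 nM–152 uM final (activator) or from 7.32 nM upwards (inhibitor). Fluorescence Ex/Em 480/540 nm read at 5 and 30 min, then after adding cAMP or buffer, at room temperature.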
Background: The purpose of a counterscreen is to sort out artefacts and off-target activity.

For assay [6] the target is unchanged. The assay is described as follows: Counterscreen qHTS for agonist of cAMP-regulated guanine nucleotide exchange factor 3 (EPAC1) (AID 1645889). Note: % of control where 0% means no effect; nearly all actives have a fitted effect of over 40% in size. Summed up: as §1
A short description of assay [7]: qHTS for Inhibitors of Plasmodium falciparum (DD2) proliferation (AID 504314).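 Note: parasite DNA measured by SYBR Green fluorescence after red cell lysis; plate controls were DMSO vehicle for no effect and artemisinin wells for full effect.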 A digest of the protocol:
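Infected RBCs, 0.3% parasitemia, 2.5% Hct; compound 72 h, 37C/5% CO2; lyse + SYBR Green I, RT overnight, dark; read ex485/em535; normalize to DMSO and artemisinin 0.29 uM.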

Assay [8] in a line: qHTS for Inhibitors of Plasmodium falciparum (GB4) proliferation (AID 504315).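 Note: 0% = DMSO vehicle and -100% = 0.29 µM artemisinin control; nearly all actives have a fitted effect of over 50% in size.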 Summed up: (§2)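 Erythrocytes infected with P. falciparum line (0.3% parasitemia, 2.5% hematocrit final) incubated with compounds 72 h at 37 °C, 5% CO2; SYBR Green lysis buffer added, fluorescence read next day. Normalized to 0.29 uM artemisinin and DMSO.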
A short description of assay [9]: qHTS for Inhibitors of Plasmodium falciparum (7G8) proliferation (AID 504316).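 Note: 0% = DMSO vehicle and -100% = 0.29 µM artemisinin full kill; nearly all actives have a fitted effect of over 65% in size.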 Summed up:
as §2

Assay [10] in a line: qHTS for Inhibitors of Plasmodium falciparum (CP250) proliferation (AID 504320).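 Note: plate controls were DMSO vehicle for no effect and 0.29 µM artemisinin control for full effect.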 A digest of the protocol:
as §2

A short description of assay [11]: qHTS Assay for Inhibitors of Fructose-1,6-bisphosphate Aldolase from Giardia Lamblia: Mammalian cellular toxicity (AID 2786).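 Note: compound exposure lasted 48 h before reading; % is set by controls: 0 for no effect and ±100 for the full control effect; nearly all actives have a fitted effect of over 60% in size.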 A digest of the protocol: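 CHO cells seeded at 250 cells/well with pin-tool-added compound, incubated 48 h at 37 °C, 5% CO2. Viability read as ATP content by ATPlite luminescence after 20 min.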
For assay [12], the target named is Fructose-bisphosphate aldolase (Giardia intestinalis (strain ATCC 50803 / WB clone C6)) (UniProt A8B2U2). Description: qHTS Assay for Inhibitors of Fructose-1,6-bisphosphate Aldolase from Giardia Lamblia: Primary screen confirmation (AID 2787).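 Note: aldolase product measured through coupled diaphorase step turning resazurin into fluorescent resorufin; % is set by controls: 0 for no effect and ±100 for the full control effect; nearly all actives have a fitted effect of over 45% in size.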 Summed up:
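Confirmation of primary hits by qHTS up to 57.5 uM final compound. Enzyme at 40 nM with 30 uM ZnCl2, 10 min RT pre-incubation, then substrate/coupling/resorufin-forming detection mix for 20 min before fluorescence read at 525/598 nm.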

Assay [13] concerns the target Fructose-bisphosphate aldolase A (Oryctolagus cuniculus) (UniProt P00883). Description: qHTS Assay for Inhibitors of Fructose-1,6-bisphosphate Aldolase from Giardia Lamblia: Rabbit FBPA Selectivity (AID 2794). Note: % is set by controls: 0 for no effect and ±100 for the full control effect; nearly all actives have a fitted effect of over 60% in size. A digest of the protocol:
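Room-temperature coupled fluorescence assay using rabbit aldolase. Steps: coupling enzymes, compound (up to 57.5 uM final), 10 min; substrate plus detection reagent, 20 min; read 525/598 nm.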

The nature of assay [14]: qHTS Assay for Inhibitors of Fructose-1,6-bisphosphate Aldolase from Giardia Lamblia: Coupling assay counterscreen confirmation (AID 2795). Note: % is set by controls: 0 for no effect and ±100 for the full control effect; nearly all actives have a fitted effect of over 55% in size. A digest of the protocol:
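Concentration-response counterscreen (up to 57.5 uM final) of aldolase-screen hits against coupling enzymes only. Substrate, coupling system and AmpLite Red were added after a 10 min RT preincubation; fluorescence was taken 20 min later at 525/598 nm.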

A short description of assay [15]: qHTS for Inhibitors of the vitamin D receptor (VDR): Hit Validation using a Texas Red Assay (AID 602201). Note: potency is the fitted concentration of half-maximal effect. A digest of the protocol:
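Fluorescence polarization with 1.5 uM VDR-LBD, LG19078 and 7 nM Texas Red (final). After 2 hours at ambient temperature, read at Ex 595 nm/Em 615 nm.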

Fructose-bisphosphate aldolase A (Oryctolagus cuniculus), sequence (P00883 whole entry, looked up): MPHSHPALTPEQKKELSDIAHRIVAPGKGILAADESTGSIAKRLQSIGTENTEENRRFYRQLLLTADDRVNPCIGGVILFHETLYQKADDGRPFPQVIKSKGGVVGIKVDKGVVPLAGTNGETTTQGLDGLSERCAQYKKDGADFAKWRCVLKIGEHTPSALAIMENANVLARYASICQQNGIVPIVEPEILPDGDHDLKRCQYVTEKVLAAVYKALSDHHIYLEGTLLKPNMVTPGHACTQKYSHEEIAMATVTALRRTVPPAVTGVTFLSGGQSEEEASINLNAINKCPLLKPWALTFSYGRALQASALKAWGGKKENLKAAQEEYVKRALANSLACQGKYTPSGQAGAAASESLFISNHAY
Fructose-bisphosphate aldolase (Giardia intestinalis (strain ATCC 50803 / WB clone C6)), sequence (A8B2U2 whole entry, looked up): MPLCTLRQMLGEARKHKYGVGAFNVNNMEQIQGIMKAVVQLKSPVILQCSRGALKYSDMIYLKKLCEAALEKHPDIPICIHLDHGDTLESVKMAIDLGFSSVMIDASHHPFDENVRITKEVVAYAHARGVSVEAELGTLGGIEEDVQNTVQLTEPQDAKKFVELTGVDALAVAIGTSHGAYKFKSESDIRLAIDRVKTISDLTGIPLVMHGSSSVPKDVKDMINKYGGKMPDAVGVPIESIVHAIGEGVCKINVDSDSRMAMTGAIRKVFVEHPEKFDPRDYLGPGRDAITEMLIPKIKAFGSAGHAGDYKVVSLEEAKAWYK

With `O=c1[nH][nH]c(-c2ccccc2O)c1C(C[N+](=O)[O-])c1ccc(Cl)cc1Cl` (stereo not drawn), the Potency entry in assay [1], in assay [2], in assay [3], in assay [4], in assay [5] and in assay [6] was “inactive” each time.
Regarding `COc1ccc(-c2cc3c(c4c2ccn4C)C2CCC3O2)cc1OC` (stereo not drawn), the Potency entry in assay [1], in assay [2] and in [4] was “inactive” each time. Besides, the activation is 6.95% [at 17.1 µM, percent relative to cAMP agonist control] in [3] and 10.3% [at 30.8 µM] in assay [6]. Moreover, the activity change, negative = inhibition in assay [5] is 9.79% [at 30.8 µM].
On to `O=S(=O)(NCC1(N2CCOCC2)CCCCC1)c1ccc(Cl)cc1C(F)(F)F`, for which the Potency entry in assay [1], in assay [2], in [3], in assay [4], in assay [5] and in assay [6] was “inactive” in each case.
Take `COc1ccc2c(c1)O[C@H](c1ccc3c(c1)OCO3)[C@@H](O)C2=O`: the call in assay [7], in [8], in assay [9] and in assay [10] was inactive. Further, the Potency result in assay [1], in assay [2] and in assay [4] was “inactive” each time. For the same compound, the activation in [3] was 6.45% [at 17.1 µM, percent relative to cAMP agonist control]; in assay [6], 17% [at 30.8 µM]. The activity change, negative = inhibition in assay [5] is -0.524% [at 30.8 µM].
As to `CSc1ccccc1C(=O)Nc1ccc(C)cc1C`, the Potency result in [1], in [2] and in assay [4] was “inactive” each time. Besides, the activation in assay [3] is -2.17% [at 17.1 µM, percent relative to cAMP agonist control]; in [6], -3.4% [at 30.8 µM]. The activity change, negative = inhibition in assay [5] was -16.8% [at 30.8 µM].
With `CCCc1nc2ccccc2c(=O)n1/N=C/c1ccc(O)c(O)c1`, the call in assay [11], in assay [12], in assay [13] and in assay [14] was inactive. In addition, the Potency result in assay [1], in assay [2], in assay [3], in assay [4], in assay [5] and in assay [6] was “inactive” in each case.
Consider `CC1=C(CO)C(=O)OC([C@@H](C)C2CC[C@H]3C4C[C@H]5O[C@]56[C@@H](O)C=CC(=O)[C@]6(C)C4CC[C@]23C)C1` (stereo partly drawn), for which the Potency in [15] is 11.2 µM (active); in [1], 84.9 µM (active). Also, the Potency entry in [2], in assay [3], in [4], in assay [5] and in [6] was “inactive” throughout.
Consider `Cc1ccc(C)c(CSc2nnc(C)n3c2cc2sccc23)c1`, for which the Potency entry in assay [1], in assay [2], in [3], in assay [4], in [5] and in assay [6] was “inactive” in each case.
As for `CCCN1C(=O)c2[nH]nc(-c3cccc(OC)c3)c2C1c1ccccn1` (stereo not drawn), the Potency entry in [1], in [2], in [3], in assay [5] and in assay [6] was “inactive” each time. Moreover, the outcome in assay [4] was “inactive [at 12.7 µM]”.
